In PubChem BioAssay (Tox21):
Several values for one entry are separate records, joined by “and”; a condition that tells them apart may be missing. Identical values can stand only once. Results filed as inconclusive are left out. A call without a number means that no potency is given here. Some compounds were tested as several samples or in several runs, with calls that do not always agree. Activity calls are given as the source filed them. Unless noted, calls follow the shape of the dose curve; as a rule, active = well fitted curve in the direction sought with a large enough effect in the repeat runs; inconclusive = weak or mixed curves; inactive = no such curve, though single readings can be large; an effect the other way counts as inactive or inconclusive.

Experiments:
[1] = qHTS assay to identify small molecule agonists of the progesterone receptor (PR) signaling pathway - cell viability counter screen (AID 1346799; calls by dose curve; also: nearly all actives have a fitted effect of over 45% in size)
How it was run: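 In parallel with the beta-lactamase readout, cytotoxicity toward PR-UAS-bla HEK293T cells was measured by CellTiter-Glo luminescence following 16 hr compound incubation in 2% charcoal-stripped FBS medium.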

[2] = qHTS assay to identify small molecule antagonists of the TGF-beta/Smad signaling pathway - cell viability counter screen (AID 1346824); also: nearly all actives have a fitted effect of over 50% in size
How it was run: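 SBE-bla HEK 293T cells, incubated overnight, then compound plus 0.25 ng/mL TGF-beta1 (stock added) for 5 hr at 37 C. Viability was read in the same wells by CellTiter-Glo luminescence after 30 min at room temperature.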

[3] = qHTS assay to identify small molecule agonists of the TGF-beta/Smad signaling pathway - cell viability counter screen (AID 1346829); also: top concentration of the series differs between compounds; nearly all actives have a fitted effect of over 45% in size
How it was run: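 Luminescence from CellTiter-Glo, read after a 30 min room-temperature incubation, gives cell viability of SBE-bla HEK 293T cells treated 5 hr with compounds at 37 C.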

[4] = qHTS assay to identify small molecule agonists of the TGF-beta/Smad signaling pathway (AID 1346859; active = well fitted activation curve with a large enough effect in the signal ratio in the repeat runs, not every such curve was filed as active; the % refers to the signal ratio; also: series mostly up to about 77 µM)
How it was run: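 After overnight seeding, SBE-bla HEK 293T cells are dosed with compounds in DMSO and kept 5 hr at 37 C, 5% CO2. LiveBLAzer-type FRET substrate is then applied for 2 hr at room temperature.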

[5] = molecular target: Thyrotropin-releasing hormone receptor (Homo sapiens) (UniProt P34981); test: qHTS assay to identify small molecule antagonists of the thyrotropin-releasing hormone receptor (TRHR) signaling pathway (AID 1346877; active = well fitted inhibition curve with a large enough effect in the repeat runs, not every such curve was filed as active; also: series mostly up to about 51 µM)
Chain of Thyrotropin-releasing hormone receptor (Homo sapiens) (P34981 whole entry, looked up): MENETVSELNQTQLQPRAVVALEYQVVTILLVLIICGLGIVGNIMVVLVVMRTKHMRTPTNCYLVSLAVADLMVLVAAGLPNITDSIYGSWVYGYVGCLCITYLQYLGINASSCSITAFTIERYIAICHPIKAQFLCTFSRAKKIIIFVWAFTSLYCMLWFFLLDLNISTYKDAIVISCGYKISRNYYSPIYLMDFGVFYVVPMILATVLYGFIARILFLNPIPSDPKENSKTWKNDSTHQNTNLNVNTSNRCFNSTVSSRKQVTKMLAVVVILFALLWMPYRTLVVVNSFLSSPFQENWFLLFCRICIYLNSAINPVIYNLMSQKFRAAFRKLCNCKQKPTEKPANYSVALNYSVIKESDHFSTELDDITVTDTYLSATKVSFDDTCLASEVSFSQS
How it was run: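 Following an 18 h incubation at 37 °C and a 2 h calcium dye load, TRHR-HEK293 cells were exposed to compound (5 min, room temperature) and challenged with TRH, 1 nM final.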

[6] = molecular target: Thyrotropin-releasing hormone receptor (Homo sapiens) (UniProt P34981); test: qHTS assay to identify small molecule agonists of the thyrotropin-releasing hormone receptor (TRHR) signaling pathway (AID 1346891; calls by dose curve;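 also: HEK293 cells expressing TRHR with calcium dye readout; series mostly up to about 58 µM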)
How it was run: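 Compounds were tested as agonists at 15 concentrations, in triplicate, on TRHR-Hek293 cells; calcium-sensitive dye fluorescence was recorded for 3 min following addition.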

[7] = Human pregnane X receptor (PXR) small molecule agonists, qHTS cell viability counter screen (AID 1346977); also: nearly all actives have a fitted effect of over 50% in size
How it was run: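 Viability counter screen: CellTiter-Fluor signal in PXR-Luc HepG2 cells, 24hr compound exposure, 37C, 5% CO2.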

[8] = Caspase-3/7 induction in HepG2 cells by small molecules, qHTS assay (AID 1346978); also: nearly all actives have a fitted effect of over 15% in size
How it was run: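 Wild-type HepG2 cells, 2,000/well, settled 5 hr at 37 C and 5% CO2, then compound-treated for 17 hr; caspase-3/7 activity read by luminescent Caspase-Glo 3/7 after 30 min at room temperature.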

[9] = Caspase-3/7 induction in CHO-K1 cells by small molecules, qHTS cell viability counter screen (AID 1346979); also: nearly all actives have a fitted effect of over 35% in size
How it was run: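 Viability readout by fluorescence (CellTiter-Fluor) on wild-type CHO-K1 cells exposed for 16hr at 37C and 5% CO2 to compounds delivered in DMSO; reagent incubated 1hr before reading.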

[10] = Caspase-3/7 induction in HepG2 cells by small molecules, qHTS cell viability counter screen (AID 1346981); also: series mostly up to about 92 µM; nearly all actives have a fitted effect of over 30% in size
How it was run: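 Viability determined by CellTiter-Fluor fluorescence in HepG2 wells also used for the luminescent Caspase-Glo 3/7 read. Compounds were present for 16 hr at 37 C, 5% CO2 before reagent addition.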

[11] = molecular target: Nuclear receptor subfamily 1 group I member 2 (Homo sapiens) (UniProt O75469); test: Human pregnane X receptor (PXR) small molecule agonists, qHTS assay (AID 1346982); also: nearly all actives have a fitted effect of over 35% in size; also: potency is read from the fitted curve at half-maximal effect
Chain of Nuclear receptor subfamily 1 group I member 2 (Homo sapiens) (O75469 whole entry, looked up): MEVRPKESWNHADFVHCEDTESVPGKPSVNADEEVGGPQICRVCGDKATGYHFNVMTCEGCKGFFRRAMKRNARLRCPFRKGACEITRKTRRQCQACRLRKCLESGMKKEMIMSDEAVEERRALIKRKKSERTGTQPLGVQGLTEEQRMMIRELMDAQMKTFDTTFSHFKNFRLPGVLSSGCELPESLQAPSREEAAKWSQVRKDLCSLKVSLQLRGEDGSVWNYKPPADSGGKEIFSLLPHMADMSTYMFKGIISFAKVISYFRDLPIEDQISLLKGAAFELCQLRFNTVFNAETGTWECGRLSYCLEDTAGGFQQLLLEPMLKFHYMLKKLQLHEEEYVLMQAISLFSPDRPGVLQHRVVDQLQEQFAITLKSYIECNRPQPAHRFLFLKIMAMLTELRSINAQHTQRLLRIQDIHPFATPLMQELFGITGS
How it was run: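 Compound-induced hPXR transactivation of a CYP3A4 luciferase reporter was scored in HepG2 PXR-Luc cells over 24 hr at 37 C, 5% CO2, by luminescence.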

[12] = molecular target: Acetylcholinesterase (Homo sapiens) (UniProt P22303); test: Acetylcholinesterase (AChE) small molecule antagonists: fluorescence cell-based qHTS assay (AID 1347398; calls by dose curve; also: nearly all actives have a fitted effect of over 50% in size; also: potency is read from the fitted curve at half-maximal effect); details: Potency: AChE activity
Chain of Acetylcholinesterase (Homo sapiens) (P22303 whole entry, looked up): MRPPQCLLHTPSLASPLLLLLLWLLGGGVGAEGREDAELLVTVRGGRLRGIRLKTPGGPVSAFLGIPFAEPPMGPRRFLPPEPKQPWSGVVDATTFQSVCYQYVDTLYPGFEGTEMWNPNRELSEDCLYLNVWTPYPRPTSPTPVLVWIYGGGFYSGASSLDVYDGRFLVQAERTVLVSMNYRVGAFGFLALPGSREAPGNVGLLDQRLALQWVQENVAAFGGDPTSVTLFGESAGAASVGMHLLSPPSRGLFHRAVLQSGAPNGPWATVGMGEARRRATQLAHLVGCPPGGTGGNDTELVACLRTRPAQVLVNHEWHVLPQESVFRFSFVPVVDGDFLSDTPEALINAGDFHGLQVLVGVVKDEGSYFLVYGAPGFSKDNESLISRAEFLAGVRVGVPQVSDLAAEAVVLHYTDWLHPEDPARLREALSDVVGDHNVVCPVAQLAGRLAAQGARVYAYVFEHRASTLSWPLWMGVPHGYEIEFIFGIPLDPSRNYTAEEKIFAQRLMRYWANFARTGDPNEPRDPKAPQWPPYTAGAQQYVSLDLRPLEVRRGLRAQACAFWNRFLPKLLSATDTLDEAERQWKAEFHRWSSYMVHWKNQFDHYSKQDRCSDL
How it was run: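 Endogenous acetylcholinesterase of SH-SY5Y neuroblastoma cells is measured in situ. After overnight attachment and 30 min compound exposure, cells receive acetylthiocholine and Thiolite Green; fluorescence is read after 40 min at room temperature.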

[13] = molecular target: Acetylcholinesterase (Homo sapiens) (UniProt P22303); test: Acetylcholinesterase (AChE) small molecule antagonists: enzyme-based qHTS assay with human liver microsomes (AID 1347399; calls by dose curve; also: nearly all actives have a fitted effect of over 60% in size; also: potency is read from the fitted curve at half-maximal effect); details: Potency: qHTS inhibition
How it was run: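 Recombinant human AChE (50 mU/mL in the enzyme mix) and human liver microsomes (0.25 mg/mL final) were preincubated with compound and NADPH (0.25 mg/mL final) for 30 min at 37 C. Acetylthiocholine/DTNB was then added; thiocholine was read colorimetrically after 10 min at room temperature.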

[14] = molecular target: Cytochrome P450 2D6 (Homo sapiens) (UniProt P10635); test: Cytochrome P450 Family 2 Subfamily D Member 6 (CYP2D6) small molecule antagonists: luciferase reporter qHTS assay (AID 1671196); also: nearly all actives have a fitted effect of over 50% in size; also: potency is read from the fitted curve at half-maximal effect
Chain of Cytochrome P450 2D6 (Homo sapiens) (P10635 whole entry, looked up): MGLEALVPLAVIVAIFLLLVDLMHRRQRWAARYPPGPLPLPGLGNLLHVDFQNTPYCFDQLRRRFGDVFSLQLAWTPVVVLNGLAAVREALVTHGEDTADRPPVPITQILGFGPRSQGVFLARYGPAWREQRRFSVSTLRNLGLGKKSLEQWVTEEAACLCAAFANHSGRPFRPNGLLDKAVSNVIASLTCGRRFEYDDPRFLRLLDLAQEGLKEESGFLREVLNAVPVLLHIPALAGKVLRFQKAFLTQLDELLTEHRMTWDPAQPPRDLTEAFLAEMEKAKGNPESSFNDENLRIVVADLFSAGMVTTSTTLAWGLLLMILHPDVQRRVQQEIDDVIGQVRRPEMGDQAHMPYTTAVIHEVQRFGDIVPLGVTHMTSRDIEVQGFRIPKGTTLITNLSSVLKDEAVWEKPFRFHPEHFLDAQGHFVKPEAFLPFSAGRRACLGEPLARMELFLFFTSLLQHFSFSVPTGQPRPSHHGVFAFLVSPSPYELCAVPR
How it was run: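 Each well received CYP2D6 with its proluciferin substrate and chemical, sat 10 min, then got NADPH regeneration solution for 1 h at room temperature. Luminescence in RLU served as the activity measure.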

[15] = molecular target: Acetylcholinesterase (Homo sapiens) (UniProt P22303); test: Acetylcholinesterase (AChE) small molecule antagonists: colormetric cell-based qHTS assay (AID 1347395; calls by dose curve; also: nearly all actives have a fitted effect of over 30% in size; also: potency is read from the fitted curve at half-maximal effect)
How it was run: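 Homogeneous whole-cell format. SH-SY5Y cells seeded overnight, dosed with compound (30 min, 37 C, 5% CO2), then given DTNB/acetylthiocholine cocktail for 90 min at 37 C; colorimetric signal.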

[16] = Caspase-3/7 induction in CHO-K1 cells by small molecules, qHTS assay (AID 1346980); also: nearly all actives have a fitted effect of over 15% in size
How it was run: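 Wild-type CHO-K1 cells exposed to compounds for 17hr at 37 C, 5% CO2. Caspase-3/7 activity then measured by Caspase-Glo 3/7 luminescence after 30min at room temperature.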

[17] = molecular target: Acetylcholinesterase (Homo sapiens) (UniProt P22303); test: Acetylcholinesterase (AChE) small molecule antagonists: enzyme-based qHTS assay (AID 1347397; calls by dose curve; also: nearly all actives have a fitted effect of over 55% in size); details: Potency: AChE enzyme activity inhibition
How it was run: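 Enzyme inhibition was scored from DTNB-detected thiocholine formed by recombinant human AChE acting on acetylthiocholine. The 30 min compound preincubation and 10 min substrate reaction were both run at room temperature, with DMSO as vehicle control.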

[18] = molecular target: Nuclear receptor subfamily 1 group I member 2 (Rattus norvegicus) (UniProt Q9R1A7); test: Rat pregnane X receptor (rPXR) activation by small molecules, qHTS assay (AID 1346983); details: rPXR luciferase reporter cells, One-Glo luminescence, 24 h; stronger effect = higher value; also: nearly all actives have a fitted effect of over 20% in size
Chain of Nuclear receptor subfamily 1 group I member 2 (Rattus norvegicus) (Q9R1A7 whole entry, looked up): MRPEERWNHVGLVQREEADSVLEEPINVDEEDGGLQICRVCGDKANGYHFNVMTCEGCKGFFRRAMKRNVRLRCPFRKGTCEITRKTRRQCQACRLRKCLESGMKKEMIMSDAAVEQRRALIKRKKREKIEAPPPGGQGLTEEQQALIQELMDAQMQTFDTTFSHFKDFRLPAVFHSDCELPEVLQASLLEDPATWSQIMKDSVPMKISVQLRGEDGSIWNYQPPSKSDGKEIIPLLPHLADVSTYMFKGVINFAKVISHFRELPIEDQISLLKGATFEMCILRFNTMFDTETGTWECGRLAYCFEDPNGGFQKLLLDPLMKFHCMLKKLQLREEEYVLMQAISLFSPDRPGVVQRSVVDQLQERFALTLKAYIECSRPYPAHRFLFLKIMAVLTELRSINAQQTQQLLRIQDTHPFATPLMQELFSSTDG
How it was run: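 Cell-based rPXR activation assay: rPXR cells, 2,000 per well, rested 5hr at 37 C, then exposed to compounds in DMSO for 24 hr at 37 C. Luciferase activity read by One-Glo luminescence after 30 min at room temperature.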

[19] = molecular target: Nuclear receptor subfamily 1 group I member 2 (Homo sapiens) (UniProt O75469); test: CYP3A4 induction through human pregnane X receptor (PXR) by small molecules, qHTS assay (AID 1346984); also: nearly all actives have a fitted effect of over 40% in size
How it was run: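 Readings come from a luciferase reporter: DPX-2 cells, which are HepG2 cotransfected with PXR and a CYP3A4-promoter construct, were exposed to test compounds for 24 h at 37C before One-Glo detection.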

[20] = molecular target: Nuclear receptor subfamily 1 group I member 2 (Homo sapiens) (UniProt O75469); test: Human pregnane X receptor (PXR) activation by small molecules, qHTS assay (AID 1346985); also: nearly all actives have a fitted effect of over 40% in size
How it was run: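 DPX-2 cells (HepG2 co-transfected with a PXR response element and a CYP3A4-promoter luciferase construct) were seeded at 2,000 per well, rested 5 hr at 37C, then exposed to DMSO-dissolved compounds for 24 hr. Activation was read as luciferase luminescence.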

Row | SMILES | Potency [1] | Potency [2] | outcome [3] | Potency [4] | outcome [5] | Potency [6] | Potency [7] | outcome [8] | Potency [9] | Potency [10] | Potency [11] | Potency [12] | Potency [13] | Potency [14] | Potency [15] | outcome [16] | Potency [17] | max activation [18] | outcome [19] | Potency [20]
1 | CC(C#N)CCC#N (stereo not drawn) | inactive | inactive | inactive | inactive | inactive | inactive | inactive | inactive | inactive | inactive | inactive | 35.2 µM (active) and inactive | inactive | inactive | – | – | – | – | – | –
2 | CN(C)N=O | inactive | inactive | inactive | inactive | inactive | inactive | inactive | inactive | inactive | inactive | inactive | inactive | inactive | inactive | inactive | – | – | – | – | –
3 | Cc1cccc([N+](=O)[O-])c1 | inactive | inactive | inactive | inactive | inactive | inactive | inactive | inactive | inactive | inactive | inactive | inactive | inactive | inactive | – | inactive | inactive | – | – | –
4 | CCCCN(CC)C(=O)SCCC | inactive | inactive | inactive | inactive | inactive | inactive | inactive | inactive | inactive | inactive | inactive | inactive | inactive | – | inactive | – | inactive | – | – | –
5 | C#CCN(C)[C@H](C)Cc1ccccc1 | inactive | inactive | inactive | inactive | inactive | inactive | – | inactive | inactive | inactive | inactive | inactive | inactive | 12.6 µM (active) and 17.4 µM (active) | inactive | inactive | inactive | -1.33% (inactive) | inactive | inactive
6 | CCOP(=S)(OCC)Oc1cnc2ccccc2n1 | inactive | inactive | inactive | inactive | inactive | inactive | inactive | inactive | inactive | inactive | inactive and 30.6 µM (active) | inactive and 35.6 µM (active) | inactive and 1 µM (active) | 35.6 µM (active) | inactive and 35.6 µM (active) | – | inactive | – | – | –
7 | Cc1ccc(N)cc1Cl | inactive | inactive | inactive | inactive | inactive | inactive | inactive | inactive | inactive | inactive | inactive | inactive | inactive | – | inactive | – | – | – | – | –
8 | CN(C)CCO | inactive | inactive | inactive | inactive | inactive | inactive | inactive | inactive | inactive | inactive | inactive | inactive | inactive | inactive | – | – | inactive | – | – | –
9 | CN(N=O)c1ccccc1 | inactive | inactive | inactive | inactive | inactive | inactive | inactive | inactive | inactive | inactive | inactive | inactive | inactive | inactive | inactive | – | inactive | – | – | –
10 | CN(C)[C@@H]1C(=O)C(C(N)=O)=C(O)[C@@]2(O)C(=O)C3=C(O)c4c(O)cccc4[C@@](C)(O)[C@H]3C[C@@H]12 | inactive | inactive | inactive | inactive | inactive | inactive | inactive | inactive | inactive | inactive | inactive | – | – | 31.8 µM (active) and inactive and 19.5 µM (active) | – | inactive | – | -1.09% (inactive) | inactive | inactive
11 | CC(C)OC(=O)Nc1cccc(Cl)c1 | inactive | inactive | inactive | inactive | inactive | inactive | inactive | inactive | inactive | inactive | 38 µM (active) and 48.6 µM (active) | inactive | inactive | – | inactive | inactive | – | – | – | –
12 | c1ccc(OP(Oc2ccccc2)Oc2ccccc2)cc1 | inactive | inactive | inactive | inactive | inactive | inactive | inactive | inactive | inactive | inactive | inactive | inactive | inactive | inactive | – | – | – | – | – | –
13 | CC(C)OC(=O)Nc1ccccc1 | inactive | inactive | inactive | inactive | inactive | inactive | inactive | inactive | inactive | inactive | 38.6 µM (active) | inactive | inactive | inactive | inactive | inactive | inactive | – | – | –
14 | ClCc1cccnc1 | inactive | inactive | inactive | inactive | inactive | inactive | inactive | inactive | inactive | inactive | inactive | inactive | inactive | – | – | inactive | inactive | – | – | –
15 | CC(C)C#N | inactive | inactive | inactive | inactive | inactive | inactive | inactive | inactive | inactive | inactive | inactive | inactive | inactive | – | inactive | inactive | – | – | – | –
16 | O=c1[nH]c2ccccc2c(=O)o1 | inactive | inactive | inactive | inactive | inactive | inactive | inactive | inactive | inactive | inactive | inactive | inactive | inactive | inactive | inactive | inactive | – | – | – | –
